# Bioassay records as filed in PubChem.
# ST2 IL33 inh: blocks human ST2 binding to IL-33; Q01638; AlphaLISA ST2-Fc/biotin-IL-33 interaction, 1 h; inhibition, % for hits at 17 µM; 78,000 compounds, 2.3% hits; AID 1259354; in the data active = inhibition above about 30%
# Target sequence (Q01638 whole entry, looked up): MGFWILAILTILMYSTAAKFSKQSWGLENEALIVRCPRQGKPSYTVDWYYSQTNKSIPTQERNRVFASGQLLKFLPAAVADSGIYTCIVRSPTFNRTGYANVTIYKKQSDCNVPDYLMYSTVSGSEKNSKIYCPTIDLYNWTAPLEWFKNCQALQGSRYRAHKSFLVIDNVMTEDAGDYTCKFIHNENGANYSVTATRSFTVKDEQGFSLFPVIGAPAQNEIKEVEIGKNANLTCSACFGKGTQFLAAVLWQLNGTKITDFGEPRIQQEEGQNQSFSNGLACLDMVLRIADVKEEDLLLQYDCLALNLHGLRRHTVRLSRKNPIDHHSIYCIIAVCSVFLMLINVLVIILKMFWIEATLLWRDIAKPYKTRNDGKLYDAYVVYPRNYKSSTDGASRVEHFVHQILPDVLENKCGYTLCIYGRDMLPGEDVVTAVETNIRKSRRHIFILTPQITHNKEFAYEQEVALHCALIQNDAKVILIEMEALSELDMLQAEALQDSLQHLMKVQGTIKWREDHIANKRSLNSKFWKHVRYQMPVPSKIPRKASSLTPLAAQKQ
# * hit, by the source's call; i = inactive; ! = a repeat was not active. Many of the other results were omitted from the sample, so hits are more common in it than they were.
SMILES,ST2 IL33 inh
CC1=C(C(=O)OCc2ccco2)C(c2ccc(Cl)c(Cl)c2)NC(=O)N1 (stereo not drawn),i
CCOc1ccccc1N1CCN(Cc2ccc(OC)cc2OC)CC1,i
O=C1Nc2ccccc2/C1=C\c1c(Cl)cccc1Cl,i
Cc1cc([N+](=O)[O-])c(C)cc1-c1ccc(/C=C(\C#N)c2nc3ccccc3[nH]2)o1,38%*
O=C1NN(c2ccc(F)cc2)C(=O)/C1=C\c1cccn1-c1ccc([N+](=O)[O-])cc1,31%*
COCCNC(=O)c1cc2cc3cc(OC)ccc3nc2s1,i
C[C@@H]1C(=O)O[C@H]2[C@H]1CC[C@@]1(C)Cc3sc(Nc4cccnc4)nc3[C@@H](C)[C@H]21,36%*
O=c1oc2ccccc2c(O)c1C=Nc1cccc(C(F)(F)F)c1,i
O=C(CN1C(=O)CSc2ccc(S(=O)(=O)N3CCCCC3)cc21)N1CCCC1,i
COc1ccc(C2C(C(=O)NCCN(C)C)c3cc(OC)c(OC)cc3C(=O)N2C)cc1 (stereo not drawn),33%*
Brc1cccc(-c2nnc3sc(CNCc4ccccc4)cn23)c1,i
COc1nc(N(C)C)nc(N(C)C)n1,i
CS(=O)(=O)c1ccc(N2CCN(c3ccccc3)CC2)c([N+](=O)[O-])c1,i
Cc1nc2c(ccc3nc(NC(=O)c4ccc(C)c(C)c4)sc32)s1,41%*
Cc1cc(CNC(=O)c2cccc(OCC(N)=O)c2)c2[nH]c(C)c(C)c2c1,i
CCOC(=O)c1cccnc1-c1ccc(C)c2ncccc12,i
Oc1ccc(-c2csc(Nc3ncccn3)n2)cc1O,44%*
COCCNC(=O)[C@@H](C)[C@@H]1CC[C@@]2(C)CC[C@H](NC(=O)Cc3ccccc3)[C@@H](C)[C@@H]2[C@H]1O,i
Cc1cccnc1N1CCN(C(=O)c2ccc3c(c2)OCCN3C)CC1,i
Cc1cc(I)ccc1NC(=O)Cc1ccccc1,i
O=[N+]([O-])c1cccc(-c2noc([C@@H]3C[C@@H](O)CN3Cc3ccccc3)n2)c1,i
CCN(CC)C(=O)c1cn(C2CCN(C(=O)C3(N)CCCC3)CC2)nn1,i
Cc1ccc(Nc2cc(C)nc(Nc3ccc(NC(=O)CC4CCCC4)cc3)n2)cc1,31%*
O=C(CCS(=O)(=O)c1ccc(Br)s1)Nc1ccc(Br)cc1,i
CC1=CC(=NC(=O)c2ccc([N+](=O)[O-])cc2[N+](=O)[O-])C(C)=CC1=O,i
SMILES,ST2 IL33 inh
Cc1cccc(C)c1N=C1C(=O)Nc2ccc(Br)cc21,i
COc1ccc(NC(=O)c2cc3cc4ccc(C)cc4nc3s2)cc1OC,i
O=c1c2c[nH]c3ccccc3nc-2c2ccccc12,42%*
CCN(CC)C(=O)c1cn(CC(C)C)c(=O)c2c1c1ccccc1n2C,i
CCOc1ccc(NS(=O)(=O)c2cc(Br)cc3c2N(C(=O)CC)CC3)cc1,i
CC1CCC(N2CCN(c3ccccc3)CC2)C1 (stereo not drawn),i
COc1ccc(/C=C2\SC(N3CCCC3)=NC2=O)cc1,i
CC(C)(C)c1ccc(OCC(O)CN2CCN(Cc3ccc4c(c3)OCO4)CC2)cc1 (stereo not drawn),i
Cc1nc2ccccc2nc1-c1ccc([N+](=O)[O-])cc1,i
Cc1nn(C(=O)c2ccc([N+](=O)[O-])cc2)c(C)c1Sc1ccccc1,42%*
Brc1ccc(-c2nc(NCc3ccco3)c3ccccc3n2)cc1,i
C=CCNC(=O)CN(c1ccc(OC)c(Cl)c1)S(=O)(=O)c1ccc(C)cc1,i
CSc1ccccc1Sc1cc(C(=O)NCC2CCCO2)c2ccccc2n1 (stereo not drawn),i
CN1CCN(S(=O)(=O)c2ccc([N+](=O)[O-])cc2)CC1,i
Cc1cc2c(c(=O)[nH]1)C(=O)O/C2=C\c1cccs1,i
COc1ccccc1-n1c(SCC(=O)N2CCCCC2)nc2c(c1=O)SCC2,i
COc1cccc2c1NC(c1ccc(Br)cc1)C1CC=CC21 (stereo not drawn),33%*
CC1CCN(C(=O)Cc2c(C(=O)O)[nH]c3ccccc23)CC1,i
O=Cc1cn(CC(=O)N2CCCCCC2)c2ccc(Br)cc12,i
COc1cc(C)c(CN2CCN(c3ccc([N+](=O)[O-])cc3)CC2)cc1C,32%*
CC1=C(C(=O)OC2CCCCC2)C(c2cc(Br)ccc2F)n2ncnc2N1 (stereo not drawn),i
CCC(=O)N1CCN(c2ccc(F)cc2[N+](=O)[O-])CC1,i
O=C(c1cccc2c1NC(c1ccc(Cl)cc1Cl)C1CC=CC21)N1CCCC1 (stereo not drawn),i
